Data: ChEMBL document CHEMBL1157539, “Thousands of chemical starting points for antimalarial lead identification” (Nature, 2010)

Tested on: Plasmodium falciparum
Test: GSK_TCMDC: Inhibition of Plasmodium falciparum 3D7 in whole red blood cells, using parasite LDH activity as an index of growth. Test compounds present at 2uM
Type: functional

| Structure (SMILES) | Inhibition [%] |
| --- | --- |
| CC(=O)Nc1ccc(OCCCCN(Cc2ccccc2C(F)(F)F)c2ccc(C#N)c(C(F)(F)F)c2)cc1 | 80 |
| O=C(CCc1cccc(O)c1)NCC(NCCCNc1cc(=O)c2ccccc2[nH]1)c1cc(Br)cc(Br)c1 (stereo unspecified) | 86 |
| COc1cccc(-c2cccc(NC(=O)C3CCN(Cc4ccc(O)cc4)CC3)c2)c1 | 97 |
| O=C(Nc1ccc(Cl)c(Cl)c1)Nc1cc(C(F)(F)F)ccc1Cl | 100 |
| COc1ccc(NCc2cccc(-c3cccc(CNCCc4ccccc4)c3)c2)cc1.O=C(O)C(F)(F)F | 96 |

Tested on: Plasmodium falciparum
Test: GSK_TCMDC: Inhibition of Plasmodium falciparum Dd2 in whole red blood cells, using parasite LDH activity as an index of growth. Test compounds present at 2uM
Type: functional

| Structure (SMILES) | Inhibition [%] |
| --- | --- |
| CCOc1cc(CC)ccc1C1CCN(CCN2CCC(NC(=O)c3ccc(-c4ccc(C#N)cc4)cc3)CC2)CC1 | 71 |
| CCNc1cc(C(=O)N[C@@H](Cc2ccoc2)[C@H](O)CNC(C)CCCC(C)C)cc(N2CCCCS2(=O)=O)c1.Cl (stereo partly specified) | 68 |
| CCc1c(C)nc(-n2nc(C)cc2NC(=O)c2cccc3ccccc23)[nH]c1=O | 89 |
| CCCN(CCC)C(=O)c1cc(C(=O)N[C@@H](Cc2ccccc2)[C@H](O)CNC2CC2)cc(N2CCCCS2(=O)=O)c1 | 98 |
| CN(C)CC(=O)NCC(NCCCNc1cc(=O)c2ccccc2[nH]1)c1cc(Br)cc(Br)c1 (stereo unspecified) | 2 |
| CC(C)C[C@H](NC(=O)c1cc2ccccc2s1)C(=O)N[C@H]1CCN(Cc2ccc(I)c(OC3CCN(C)C3)c2)C1.O=C(O)C(F)(F)F (stereo partly specified) | 95 |
| Cc1cccc(C(=O)Nc2ccnc(N3CCCN(Cc4cccc(O)c4)CC3)c2)c1.O=C(O)C(F)(F)F | 13 |
| CC(C(=O)NC1CCN(c2ccnc(Nc3ccc(F)cc3)n2)C1)c1ccc(Cl)cc1 (stereo unspecified) | 90 |
| COc1cc(F)c2ncc(Cl)c(CCN3CCC(NCc4ccc5c(c4)NC(=O)CS5)CC3)c2c1.Cl | 85 |
| Cl.O=C(Nc1ccc(Cl)c(Cl)c1)N1CCc2cc3nccc(N4CCN5CCC[C@H]5C4)c3cc21 | 75 |
| COc1cc2c(cc1OC)C(c1ccc(Br)cc1)CN(C)CC2.Cl (stereo unspecified) | 0 |
| O=C1COC2(CN1C1CCN(Cc3ccc(O)c(Cl)c3)C1)c1ccccc1-c1ccccc12.O=CO (stereo unspecified) | 63 |
| O=c1ccc(-c2nc3cc(Cl)c(Cl)cc3n2Cc2ccc(Cl)cc2Cl)c[nH]1 | 67 |
| CN(C)CCN(C)Cc1ccc(-c2ccc3c(Nc4ccc(Cl)cc4F)ccnc3c2)o1 | 76 |
| CC(C)(C)Nc1nc(Nc2cccc([N+](=O)[O-])c2)nc(-n2ccnc2)n1 | 41 |
| COc1cc(OC)cc(-c2nn(-c3ccc([N+](=O)[O-])cc3Cl)c(=S)n2Cc2ccco2)c1 | 100 |

| Structure (SMILES) | Inhibition [%] |
| --- | --- |
| Cc1cccc2nc(-c3ccc(-c4ccc(CN5CCCCC5)cc4)s3)[nH]c12.O=C(O)C(F)(F)F | 87 |
| Fc1cccc(-c2ccc3c(c2)CC(NCc2c[nH]c4cnccc24)C3)c1 (stereo unspecified) | 68 |
| CC(C)CCCC(C)(C)NC[C@@H](O)[C@H](Cc1ccccc1)NC(=O)c1cccc(OCC2CC2)c1 | 91 |
| CN1CCCN(Cc2cccc(-c3ccc(CNC(=O)c4cccc(Cl)c4)c(F)c3)c2)CC1.O=C(O)C(F)(F)F | 38 |
| Br.Cc1cc(C)c(C)c(OCCCON2C(=N)N=C(N)NC2(C)C)c1C | 95 |
| CCOc1ccc(NC(C)=O)c(O)c1 | 0 |
| O=C(/C=C/c1ccc(Cl)c(Cl)c1)NCC1CCN(Cc2ccc(O)cc2)CC1.O=C(O)C(F)(F)F | 0 |
| Br.C=CCc1cccc(OC)c1OCCCON1C(=N)N=C(N)NC1(C)C | 95 |
| Fc1ccc(-c2cncc(-c3ccc(F)cc3)n2)cc1 | 94 |
| O=C(N[C@@H](Cc1ccccc1)C(=O)NC1CCCCC1)c1ccc(O)c(-c2cccc(C(F)(F)F)c2)c1 | 36 |
| CC(C)(CNC(=O)C1CCN(CCOCc2ccccc2)CC1)c1nc(-c2ccc(Cl)c(O)c2)c(-c2ccncc2)[nH]1.Cl | 18 |
| CCOC(=O)c1ccc(NC(=O)c2ccccc2C(=O)O)cc1 | 0 |
| O=C(NCCN1CCN(S(=O)(=O)c2ccc(OC3CCNCC3)c(Br)c2)CC1)c1ccc(Cl)c(Cl)c1.O=C(O)C(F)(F)F | 0 |
| O=C(Cn1c(CCc2cccc(F)c2F)nc(=O)c2ccccc21)N(Cc1ccc(-c2ccc(C(F)(F)F)cc2)cc1)C1CCN(C2CCOCC2)CC1.O=C(O)C(O)C(O)C(=O)O | 76 |
| Cc1ccc(O)cc1Nc1ccnc2cc(-c3cccc(CNCCS(C)(=O)=O)c3)ccc12 | 100 |
